Data published in PubChem BioAssay (EPA / NIEHS).
Where “and” joins values, the source holds several entries; their conditions need not be identical. Identical values can stand only once. Results filed as inconclusive are left out. The source holds several records for some structures; these can differ, active in one and inactive in another. Calls of active or inactive are those of the source. Rule for the calls, unless noted: active = hit-call score of the fitted dose curve at least 0.9, where 1 is the maximum; inactive = score below 0.9.

Legend:
[1] = target: Retinoic acid receptor RXR-alpha (Homo sapiens) (UniProt P19793); test: ATG_RXRa_TRANS: Attagene TRANS-FACTORIAL HepG2 Assay for human Retinoid X Receptor alpha (RXRa) (AID 2283012; active = hit-call score of the fitted dose curve at least 0.9, where 1 is the maximum)
Chain of Retinoic acid receptor RXR-alpha (Homo sapiens) (P19793 whole entry, looked up, the tested form may be a part): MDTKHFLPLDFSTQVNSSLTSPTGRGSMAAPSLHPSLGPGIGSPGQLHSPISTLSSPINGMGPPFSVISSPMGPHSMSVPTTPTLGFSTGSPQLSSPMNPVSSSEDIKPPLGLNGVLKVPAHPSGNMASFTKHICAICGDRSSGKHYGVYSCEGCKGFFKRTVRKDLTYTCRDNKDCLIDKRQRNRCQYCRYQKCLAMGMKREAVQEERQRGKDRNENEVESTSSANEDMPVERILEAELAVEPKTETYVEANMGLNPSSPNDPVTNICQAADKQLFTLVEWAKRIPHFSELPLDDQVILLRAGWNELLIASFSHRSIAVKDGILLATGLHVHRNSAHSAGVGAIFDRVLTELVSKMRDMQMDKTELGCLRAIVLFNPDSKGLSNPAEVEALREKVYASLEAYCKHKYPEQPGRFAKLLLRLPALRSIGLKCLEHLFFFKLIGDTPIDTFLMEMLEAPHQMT
Method in brief: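 Cells (HepG2) carried transiently transfected GAL4-responsive reporter units. Following a 24 h chemical incubation, reporter mRNA induction was read via RT-PCR fragment analysis; DMSO served as negative control and baseline.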

[2] = target: human Retinoid X Receptor beta (RXRb), RXRB (gene 6257) (UniProt P28702); test: ATG_RXRb_TRANS: Attagene TRANS-FACTORIAL HepG2 Assay for human Retinoid X Receptor beta (RXRb) (AID 2283013; active = hit-call score of the fitted dose curve at least 0.9, where 1 is the maximum)
Chain of human Retinoid X Receptor beta (RXRb), RXRB (gene 6257) (P28702 whole entry, looked up): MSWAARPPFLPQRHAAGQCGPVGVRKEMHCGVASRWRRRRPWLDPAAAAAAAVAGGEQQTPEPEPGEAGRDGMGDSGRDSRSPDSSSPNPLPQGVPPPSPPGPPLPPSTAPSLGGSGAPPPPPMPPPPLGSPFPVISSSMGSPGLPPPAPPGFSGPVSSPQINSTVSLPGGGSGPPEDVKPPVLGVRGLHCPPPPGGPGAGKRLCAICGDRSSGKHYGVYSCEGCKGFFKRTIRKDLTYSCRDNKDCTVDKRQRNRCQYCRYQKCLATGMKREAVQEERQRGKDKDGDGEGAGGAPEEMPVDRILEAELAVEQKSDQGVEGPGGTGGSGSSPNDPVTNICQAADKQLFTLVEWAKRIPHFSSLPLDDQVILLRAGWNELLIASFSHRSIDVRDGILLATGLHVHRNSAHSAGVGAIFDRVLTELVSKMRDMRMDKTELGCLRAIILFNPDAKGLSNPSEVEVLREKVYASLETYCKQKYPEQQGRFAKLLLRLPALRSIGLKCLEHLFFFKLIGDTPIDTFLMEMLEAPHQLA
Method in brief: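 Multiplexed TRANS reporter assay in HepG2; 24 h dosing; reporter mRNA by RT-PCR/CE fluorescence; gain-of-signal relative to DMSO.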

[3] = target: human Thyroid Receptor alpha (THRa1), THRA (gene 7067) (UniProt P10827); test: ATG_THRa1_TRANS: Attagene TRANS-FACTORIAL HepG2 Assay for human Thyroid Receptor alpha (THRa1) (AID 2283014; active = hit-call score of the fitted dose curve at least 0.9, where 1 is the maximum)
Chain of human Thyroid Receptor alpha (THRa1), THRA (gene 7067) (P10827 whole entry, looked up, the tested form may be a part): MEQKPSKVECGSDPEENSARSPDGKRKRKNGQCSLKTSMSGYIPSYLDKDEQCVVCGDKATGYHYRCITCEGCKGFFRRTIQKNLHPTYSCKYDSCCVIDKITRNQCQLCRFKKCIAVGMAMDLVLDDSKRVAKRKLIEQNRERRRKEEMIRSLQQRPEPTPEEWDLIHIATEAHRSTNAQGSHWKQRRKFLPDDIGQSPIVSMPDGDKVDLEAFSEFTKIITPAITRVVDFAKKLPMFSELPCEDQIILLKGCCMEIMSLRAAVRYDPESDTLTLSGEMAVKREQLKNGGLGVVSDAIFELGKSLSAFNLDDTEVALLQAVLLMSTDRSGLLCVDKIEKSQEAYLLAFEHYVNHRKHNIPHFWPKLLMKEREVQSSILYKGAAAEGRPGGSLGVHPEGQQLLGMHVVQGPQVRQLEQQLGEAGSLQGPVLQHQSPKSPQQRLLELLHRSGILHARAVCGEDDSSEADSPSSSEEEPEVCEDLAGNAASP
Method in brief: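 HepG2 cells transiently transfected with multiplexed GAL4-UAS reporter units for exogenous chimeric THRa1-Gal4; reporter mRNA measured 24 h after dosing by RT-PCR, 6-FAM labelling, HpaI digestion and capillary electrophoresis. Gain-of-signal fitted versus DMSO baseline.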

[4] = read-out: E-selectin (Homo sapiens) (UniProt P16581); test: BSK_3C_Eselectin: BioMAP Diversity Plus: 3C Assay for Eselectin Biomarker Activity (AID 2283015); settings: primary human endothelial cells (HUVEC); actives raise or lower the signal
Method in brief: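 Primary human umbilical vein endothelial cells (3C system) were dosed with chemical and cell-surface E-selectin measured by ELISA 24 h later. Bidirectional curve fitting used DMSO as negative control and baseline.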

[5] = read-out: Monocyte Chemoattractant Protein-1 (MCP1), CCL2 (gene 6347); test: BSK_3C_MCP1: BioMAP Diversity Plus: 3C Assay for Monocyte Chemoattractant Protein-1 (MCP1) Biomarker Activity (AID 2283017); settings: primary human endothelial cells (HUVEC); actives raise or lower the signal
Method in brief: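 Primary human umbilical vein endothelial cells (3C system) were exposed to test chemical for 24 h, after which MCP-1 was quantified by ELISA. Activity was fitted bidirectionally against DMSO as negative control and baseline.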

[6] = read-out: Monocyte Chemoattractant Protein-1 (MCP1), CCL2 (gene 6347); test: BSK_4H_MCP1: BioMAP Diversity Plus: 4H Assay for Monocyte Chemoattractant Protein-1 (MCP1) Biomarker Activity (AID 2283018); settings: primary human endothelial cells (HUVEC); actives raise or lower the signal
Method in brief: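 Readout: MCP-1 ELISA on compound-treated HUVEC, sampled 24 h post-dosing. Baseline and negative control DMSO; bidirectional fit. Overt toxicity checked alongside by sulforhodamine B protein staining at time of biomarker measurement.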

[7] = read-out: Human Leukocyte Antigen - DR isotype (HLADR), HLA-DRA (gene 3122); test: BSK_3C_HLADR: BioMAP Diversity Plus: 3C Assay for Human Leukocyte Antigen - DR isotype (HLADR) Biomarker Activity (AID 2283019); settings: primary human endothelial cells (HUVEC); actives raise or lower the signal
Method in brief: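 Primary human umbilical vein endothelial cells (3C system) were dosed with compound and cell-surface HLA-DR was quantified by ELISA at 24 h. Activity was fitted bidirectionally against DMSO as negative control and baseline.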

[8] = read-out: Interleukin-8 (IL8), CXCL8 (gene 3576); test: BSK_3C_IL8: BioMAP Diversity Plus: 3C Assay for Interleukin-8 (IL8) Biomarker Activity (AID 2283020); settings: primary human endothelial cells (HUVEC); actives raise or lower the signal
Method in brief: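 Human vascular endothelial cells (umbilical vein) in the 3C system; IL-8 level detected by ELISA at 24 h post-dose, with DMSO as baseline.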

[9] = read-out: Monokine induced gamma interferon (MIG), CXCL9 (gene 4283); test: BSK_3C_MIG: BioMAP Diversity Plus: 3C Assay for Monokine induced gamma interferon (MIG) Biomarker Activity (AID 2283021); settings: primary human endothelial cells (HUVEC); actives raise or lower the signal;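 for AC50: MIG protein level measured by immunoassay in the treated endothelial cultures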
Method in brief: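 After 24 h of treatment, human umbilical vein endothelial cultures (3C system) had their MIG biomarker level determined by ELISA, with DMSO serving as negative control.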

[10] = target: human Vitamin D Receptor (VDR), VDR (gene 7421) (UniProt P11473); test: ATG_VDR_TRANS: Attagene TRANS-FACTORIAL HepG2 Assay for human Vitamin D Receptor (VDR) (AID 2283022; active = hit-call score of the fitted dose curve at least 0.9, where 1 is the maximum)
Chain of human Vitamin D Receptor (VDR), VDR (gene 7421) (P11473 whole entry, looked up, the tested form may be a part): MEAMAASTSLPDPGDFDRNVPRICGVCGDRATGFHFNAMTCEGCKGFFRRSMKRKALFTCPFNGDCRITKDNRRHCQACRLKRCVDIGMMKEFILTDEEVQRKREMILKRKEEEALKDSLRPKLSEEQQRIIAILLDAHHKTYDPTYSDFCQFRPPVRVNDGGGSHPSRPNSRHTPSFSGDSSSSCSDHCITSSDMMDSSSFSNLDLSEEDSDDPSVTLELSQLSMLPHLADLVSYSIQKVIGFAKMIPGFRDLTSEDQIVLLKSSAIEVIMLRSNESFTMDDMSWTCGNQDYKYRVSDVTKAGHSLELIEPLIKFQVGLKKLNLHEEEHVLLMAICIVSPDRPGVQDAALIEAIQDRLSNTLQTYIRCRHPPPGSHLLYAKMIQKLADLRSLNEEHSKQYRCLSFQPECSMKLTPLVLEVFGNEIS
Method in brief: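 HepG2 cells were transiently transfected with multiple GAL4-UAS reporter units, so signal reflects exogenous chimeric receptor-Gal4 activity. After 24 h compound exposure, reporter mRNA was measured by RT-PCR, fluorescent labelling and capillary electrophoresis, fitted for gain of signal versus DMSO.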

[11] = BSK_3C_SRB: Viability Assessment in the BioMAP Diversity Plus: 3C Assay (AID 2283023); settings: primary human endothelial cells (HUVEC);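 note: fitted both ways against DMSO so a hit may be signal rise or drop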
Method in brief: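 Primary human umbilical vein endothelial cells in the 3C system were read 24 h after compound dosing. Total protein was stained with 0.1% sulforhodamine B after 10% TCA fixation and read at 560 nm, with bidirectional fitting against DMSO as baseline.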

[12] = read-out: Matrix Metallopeptidase 1 (MMP1), MMP1 (gene 4312); test: BSK_BE3C_MMP1: BioMAP Diversity Plus: BE3C Assay for Matrix Metallopeptidase 1 (MMP1) Biomarker Activity (AID 2283024); settings: primary human bronchial epithelial cells; actives raise or lower the signal
Method in brief: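 Dose cells, wait 24 h, run MMP1 ELISA; cells are human bronchial epithelial primaries. Both increases and decreases relative to DMSO counted.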

[13] = BSK_3C_Vis: BioMAP Diversity Plus: 3C Assay for Morphology Visualization (AID 2283025); settings: primary human endothelial cells (HUVEC);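 note: fitted both ways so gain or loss versus DMSO counts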;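 for AC50: light microscopy image of cell morphology used as background control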
Method in brief: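 Endothelial cells from human umbilical vein were treated with test chemicals for 24 h and inspected by light microscopy for changes in cell conformation.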

[14] = read-out: Pselectin, SELP (gene 6403); test: BSK_4H_Pselectin: BioMAP Diversity Plus: 4H Assay for Pselectin Biomarker Activity (AID 2283026); settings: primary human endothelial cells (HUVEC); actives raise or lower the signal
Method in brief: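 Human vascular endothelium from umbilical vein; P-selectin measured by ELISA at 24 h post-dose, with cytotoxicity checked by sulforhodamine B total-protein staining in parallel cultures (0.1% SRB after 10% TCA fixation, read at 560 nm).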

[15] = read-out: Thrombomodulin, THBD (gene 7056); test: BSK_3C_Thrombomodulin: BioMAP Diversity Plus: 3C Assay for Thrombomodulin Biomarker Activity (AID 2283029); settings: primary human endothelial cells (HUVEC); actives raise or lower the signal
Method in brief: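 Thrombomodulin ELISA, human primary HUVEC, 24 h post-dose; data fitted in both directions relative to DMSO.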

[16] = read-out: Urokinase-type plasminogen activator receptor (uPAR), PLAUR (gene 5329); test: BSK_4H_uPAR: BioMAP Diversity Plus: 4H Assay for Urokinase-type plasminogen activator receptor (uPAR) Biomarker Activity (AID 2283030); settings: primary human endothelial cells (HUVEC); actives raise or lower the signal
Method in brief: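 Primary human umbilical vein endothelial cells were exposed to chemical for 24 h before cell-surface uPAR was quantified by ELISA. Activity was fitted bidirectionally against the DMSO negative control baseline.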

[17] = read-out: Vascular endothelial growth factor receptor 2 (Homo sapiens) (UniProt P35968); test: BSK_4H_VEGFRII: BioMAP Diversity Plus: 4H Assay for Vascular endothelial growth factor receptor 2 (VEGFR2) Biomarker Activity (AID 2283031); settings: primary human endothelial cells (HUVEC); actives raise or lower the signal;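 for AC50: cell-surface VEGFR2 protein level quantified by ELISA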
Method in brief: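 Primary human umbilical vein endothelial cells in the BioMAP 4H system were dosed with test chemical, and 24 h later VEGFRII was measured by ELISA. Activity was fitted bidirectionally against DMSO as negative control and baseline.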

[18] = BSK_BE3C_SRB: Viability Assessment in the BioMAP Diversity Plus: BE3C Assay (AID 2283028); settings: primary human bronchial epithelial cells;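 for AC50: fitted both ways so AC50 may mark signal gain or loss versus DMSO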
Method in brief: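 Human primary bronchial epithelial cells were exposed to test chemicals for 24 h. Total protein in parallel cultures was then measured by staining with 0.1% sulforhodamine B after 10% TCA fixation, with absorbance read at 560 nm. Activity was fitted bidirectionally against DMSO.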

[19] = read-out: Interleukin-1 alpha (IL1a), IL1A (gene 3552); test: BSK_BE3C_IL1a: BioMAP Diversity Plus: BE3C Assay for Interleukin-1 alpha (IL1a) Biomarker Activity (AID 2283016); settings: primary human bronchial epithelial cells; actives raise or lower the signal
Method in brief: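 Cultures of primary human bronchial epithelial cells receive test chemical. After 24 h, IL-1a is quantified by ELISA, while parallel wells are fixed in TCA and SRB-stained for total protein. Changes in either direction are fitted relative to DMSO.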

[20] = BSK_4H_SRB: Viability Assessment in the BioMAP Diversity Plus: 4H Assay (AID 2283027); settings: primary human endothelial cells (HUVEC);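 note: cells exposed to compound for 24 h before staining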;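 for AC50: curves fitted both ways versus DMSO so AC50 may be loss or gain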
Method in brief: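 Human umbilical vein endothelial cells, 24 h after chemical dosing; total protein measured by 0.1% sulforhodamine B staining after 10% TCA fixation, read at 560 nm. Bidirectional fitting against DMSO.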

Measured: AC50

Chain of E-selectin (Homo sapiens) (P16581 whole entry, looked up): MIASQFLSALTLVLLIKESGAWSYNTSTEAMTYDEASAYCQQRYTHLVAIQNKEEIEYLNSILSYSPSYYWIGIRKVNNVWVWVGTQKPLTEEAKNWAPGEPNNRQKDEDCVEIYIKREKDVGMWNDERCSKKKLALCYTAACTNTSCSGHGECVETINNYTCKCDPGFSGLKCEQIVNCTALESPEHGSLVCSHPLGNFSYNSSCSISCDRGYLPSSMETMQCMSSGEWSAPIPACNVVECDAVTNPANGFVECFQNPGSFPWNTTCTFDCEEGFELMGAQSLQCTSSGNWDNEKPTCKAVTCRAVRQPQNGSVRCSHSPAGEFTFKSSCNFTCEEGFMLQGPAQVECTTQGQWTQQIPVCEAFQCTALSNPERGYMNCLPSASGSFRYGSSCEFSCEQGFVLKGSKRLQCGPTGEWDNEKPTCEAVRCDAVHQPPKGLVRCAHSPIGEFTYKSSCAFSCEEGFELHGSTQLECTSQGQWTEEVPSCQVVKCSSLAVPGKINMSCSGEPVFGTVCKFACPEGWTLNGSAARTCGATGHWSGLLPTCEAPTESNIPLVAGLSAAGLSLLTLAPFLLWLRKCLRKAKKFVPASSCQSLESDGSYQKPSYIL

Nc1cccc2c(N)cccc12
not listed: [18] | [19] | [20]
inactive: all other assays above

CCCCCCCCCCCCCCCS(=O)(=O)Oc1ccccc1
not listed: [19] | [20]
inactive: all other assays above

O=c1c(-c2ccc(O)cc2)coc2cc(O)ccc12
active: [6] 13.8 µM | [7] 27.1 µM | [14] 20 µM
not listed: [10]
inactive: all other assays above

CCCCCCCCCCCCCC[N+](C)(C)C
inactive: [1] | [2] | [3] | [10] | [16] | [17]
active: [3] 26.7 µM | [4] 8.8 µM | [5] 2.17 µM | [6] 1.69 µM | [7] 2.1 µM | [8] 6.77 µM | [9] 8.96 µM | [11] 1.38 µM | [12] 5.8 µM | [13] 3.02 µM | [14] 1.95 µM | [20] 5.31 µM | [18] 5.28 µM

OCCC(F)(F)C(F)(F)C(F)(F)C(F)(F)C(F)(F)C(F)(F)F
active: [5] 49.8 µM | [7] 46.1 µM and 42.1 µM | [8] 45.7 µM | [9] 44.8 µM and 45.3 µM | [11] 57.7 µM | [14] 46.8 µM | [17] 7.51 µM
inactive: [1] | [2] | [3] | [4] | [5] | [6] | [7] | [8] | [9] | [11] | [12] | [13] | [14] | [18] | [15] | [16] | [17]

Cc1ccc(S(=O)(=O)O)c(C)c1
active: [2] 58.6 µM
inactive: [1] | [2] | [10]
